# Data published in PubChem BioAssay (Tox21).
# Results filed as inconclusive are left out. A number with no mark means an inactive call. The source made the active and inactive calls. The call rests on the fitted dose curve; in most records, active means well fitted activation curve with a large enough effect in the repeat runs; inconclusive means weak or mixed curves; inactive means no such curve, though single readings can be large or run the other way. Non-standard residues stand in square brackets, D forms with d. Residues, ends and D or L forms follow the SMILES beside them. *: point of attachment. Sta = CC(C)C[C@H](N)[C@@H](O)CC(=O)O; Isovaleryl = CC(C)CC(=O)*
# Biological target: Nuclear receptor subfamily 1 group I member 2 (Rattus norvegicus) (UniProt Q9R1A7)
# Sequence (Q9R1A7 whole entry, looked up): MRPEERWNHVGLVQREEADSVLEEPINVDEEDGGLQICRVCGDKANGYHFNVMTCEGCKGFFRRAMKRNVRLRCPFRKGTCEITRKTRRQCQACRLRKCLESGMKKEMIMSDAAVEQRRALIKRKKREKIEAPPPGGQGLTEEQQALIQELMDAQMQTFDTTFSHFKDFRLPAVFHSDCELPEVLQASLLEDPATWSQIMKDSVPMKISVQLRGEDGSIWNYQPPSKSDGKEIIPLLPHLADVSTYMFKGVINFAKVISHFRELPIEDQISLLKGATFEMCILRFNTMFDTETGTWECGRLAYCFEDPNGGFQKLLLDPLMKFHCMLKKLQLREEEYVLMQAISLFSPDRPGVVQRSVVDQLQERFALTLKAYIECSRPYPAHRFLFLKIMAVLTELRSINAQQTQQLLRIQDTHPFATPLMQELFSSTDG
# Assay: Rat pregnane X receptor (rPXR) activation by small molecules, qHTS assay (AID 1346983); further: nearly all actives have a fitted effect of over 20% in size
# Settings: rPXR luciferase reporter cells, One-Glo luminescence, 24 h; max activation: stronger effect = higher value
# From the text: National Center for Advancing Translational Sciences [NCATS] NIH Chemical Genomics Center [NCGC] U.S. Environmental Protection Agency [EPA] National Institutes of Environmental Health Sciences [NIEHS] National Toxicology Program [NTP] Assay overview: The Pregnane X receptor (PXR), a ligand activated nuclear receptor plays a critical role in the regulation of genes involved in drug metabolism and transporters. PXR binds xenobiotics and when compounds interact with PXR produces enhanced expression of CYP3A genes. In humans PXR activation and CYP3A4 induction can be problematic due to their interactions with co-medicated drugs and decrease their efficacy or increase their own metabolism. However, there are known species-specific differences with regard to PXR activation that should be taken into account when animal PXR data are extrapolated to humans. A cell based rat PXR (rPXR) assay (developed by Puracyp, Inc., CA) was used to assess the activation of rPXR.
# Assay Protocol Summary: rPXR cells were dispensed at 2,000 per well in 5uL of assay medium into white, solid-bottom 1536-well plates using a Multidrop Combi dispenser (Thermo Scientific). The assay plates were incubated at 37 C for 5hr before transferring 23 nL of test compounds dissolved in DMSO and positive control via Pintool station (Wako). The assay plates were incubated at 37 C for 24 hr. Then 5ul One-Glo assay reagent (Promega) was added to each plate by a Flying Reagent Dispenser (FRD, Aurora Discovery) and following 30 min incubation at room temperature, luciferase activity was quantified on a ViewLux plate reader (Perkin Elmer).
# On the % scale 0 is the no-effect control and ±100 the full control effect; potency means the concentration at half of the fitted maximal effect.
Compound,max activation,Potency
Nc1ccc(C(=O)NCC(=O)O)cc1,-2.15%,–
CCOc1ccccc1OCCN[C@H](C)Cc1ccc(OC)c(S(N)(=O)=O)c1,-6.48%,–
C[C@]12C=CC(=O)C=C1[C@@H](F)C[C@@H]1[C@@H]2[C@@H](O)C[C@@]2(C)[C@H]1CC[C@]2(O)C(=O)CO,–,12.6 µM (active)
Cc1ccc(S(=O)(=O)NC(=O)NN2CC3CCCC3C2)cc1 (stereo not given),1.11%,–
CN(C)CCc1c[nH]c2ccc(CS(=O)(=O)N3CCCC3)cc12,-1.76%,–
CCOC(=O)[C@H](CCc1ccccc1)N[C@H]1CS[C@H](c2cccs2)CN(CC(=O)O)C1=O,-2.69%,–
CC[C@@]1(c2ccccc2)NC(=O)N(C)C1=O,-0.191%,–
O=C(CCBr)N1CCN(C(=O)CCBr)CC1,-2.92%,–
NS(=O)(=O)c1cc2c(cc1C(F)(F)F)NCNS2(=O)=O,-2.82%,–
C[C@H]1COc2c(C3(N)CC3)c(F)cc3c(=O)c(C(=O)O)cn1c23,-2.87%,–
C=CCN1CCc2nc(N)sc2CC1,-4.96%,–
CN1C(CCl)Nc2cc(Cl)c(S(N)(=O)=O)cc2S1(=O)=O (stereo not given),-9.91%,–
COc1ccc2cc(CCC(C)=O)ccc2c1,–,8.91 µM (active)
CCN1CCN(C(=O)N[C@@H](C(=O)N[C@@H]2C(=O)N3C(C(=O)O)=C(CSc4nnnn4C)CS[C@H]23)c2ccc(O)cc2)C(=O)C1=O,-3.62%,–
N=C(N)N1CCc2ccccc2C1,-0.056%,–
CCCCN=C(N)N=C(N)N,-2.74%,–
O=C(O)P(=O)(O)O,-4.52%,–
N[C@H]1C(O)O[C@H](CO)[C@@H](O)[C@@H]1O (stereo not given in full),3.63%,–
O=C(OOC(=O)c1ccccc1)c1ccccc1,-2.52%,–
C[C@@H](CN1CC(=O)NC(=O)C1)N1CC(=O)NC(=O)C1,-0.624%,–

Compound,max activation,Potency
COc1cnc(NS(=O)(=O)c2ccc(N)cc2)nc1,-1.37%,–
CC(C)(C)C(=O)NCCCC(=O)O,-1.4%,–
O=P(O)(O)C(O)(Cc1cccnc1)P(=O)(O)O,-2.56%,–
CC(O)CCCCn1c(=O)c2c(ncn2C)n(C)c1=O (stereo not given),-1.02%,–
CC(C)(C)NCC(O)COc1cccc2c1CCC(=O)N2 (stereo not given),-2.26%,–
O=S(=O)(O)c1cc(I)c(O)c2ncccc12,-0.763%,–
COc1cc(OC)cc(OC)c1,-1.98%,–
COc1cc2nc(N3CCN(C(=O)C4CCCO4)CC3)nc(N)c2cc1OC (stereo not given),0.468%,–
CN(C)CCC[C@@]1(c2ccc(F)cc2)OCc2cc(C#N)ccc21,-1.39%,–
C[C@@H]1CC[C@@]2(OC1)O[C@H]1C[C@H]3[C@@H]4CC[C@H]5C[C@@H](O)CC[C@]5(C)[C@H]4CC(=O)[C@]3(C)[C@H]1[C@@H]2C,-0.0535%,–
CC(=O)Nc1ccc(OCCOCCOc2ccc(NC(C)=O)cc2)cc1,-0.187%,–
CNCCc1ccccn1,-1.65%,–
NCC1CCC(C(=O)Oc2ccc(CCC(=O)O)cc2)CC1 (stereo not given),-5.61%,–
NC(=O)CC[C@@H](N)C(=O)O,0.0386%,–
CN1CCN(C(=O)C2CCCCC2)CC1,-9.64%,–
C[C@@H]1NC(=O)[C@@H](N)CNC(=O)[C@H](C2CCNC(N)=N2)NC(=O)/C(=C/NC(N)=O)NC(=O)[C@H](CNC(=O)C[C@@H](N)CCCN)NC1=O (stereo not given in full),-6.29%,–
C[n+]1ccccc1/C=N/O,-0.461%,–
CCCCC(CC)CCC(CC(C)C)OS(=O)(=O)O (stereo not given),-2.27%,–
COC(=O)N/N=C/c1c[n+]([O-])c2ccccc2[n+]1[O-],-1.2%,–
CC(C)CC(=O)N[C@H](C(=O)N[C@H](C(=O)N[C@@H](CC(C)C)[C@@H](O)CC(=O)N[C@@H](C)C(=O)N[C@@H](CC(C)C)[C@@H](O)CC(=O)O)C(C)C)C(C)C (Isovaleryl-VV[Sta]A[Sta]-OH),-4.42%,–
